Reference: PubChem BioAssay (Tox21)
Values without a mark were called inactive. Inconclusive results are not listed. Where a call stands in place of a potency, no number is given. Calls of active or inactive are those of the source. Unless noted, the call rests on the fitted dose curve.

What was measured:
[1] = target: Androgen receptor (Homo sapiens) (UniProt P10275); assay: qHTS assay to identify small molecule agonists of the androgen receptor (AR) signaling pathway in the presence of an antagonist (AID 1259381); further: nearly all actives have a fitted effect of over 15% in size
How it was run: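 Agonist-mode confirmation screen: human MDA-kb2 cells stably expressing luciferase under an MMTV promoter bearing AR and GR response elements, co-treated with 3.0uM nilutamide (final). Luminescence measured after 16hr compound incubation.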

[2] = qHTS assay to identify small molecule antagonists of the estrogen receptor beta (ER-beta) signaling pathway - cell viability counter screen (AID 1259382; active means well fitted curve in the direction sought with a large enough effect in the repeat runs; an effect the other way counts as inactive or inconclusive; further: nearly all actives have a fitted effect of over 55% in size; further: potency means the concentration at half of the fitted maximal effect;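 on activity change, negative = cytotoxicity: HEK293T cells carrying ER-beta-UAS-bla reporter stimulated with estradiol; series mostly up to about 92 µM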)
How it was run: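 Cytotoxicity counter screen multiplexed with the beta-lactamase antagonist assay: GripTite HEK293T ER-beta-bla cells were treated 16 hr with test chemicals in the presence of 1nM 17-beta-estradiol, and viability was measured by CellTiter-Glo.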

[3] = qHTS assay to identify small molecule agonists or antagonists of the thyroid stimulating hormone receptor (TSHR) signaling pathway - wild type cell line counter screen (AID 1259384)
How it was run: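 Wild-type HEK293 cells were plated 18 h at 37 C/5% CO2, pin-dosed with compound plus Ro20-1724 medium, held 30 min at room temperature, then given cAMP-d2 and anti-cAMP-cryptate; fluorescence was read after 1 h. Fifteen concentrations, triplicate.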

[4] = target: Thyrotropin receptor (Homo sapiens) (UniProt P16473); assay: qHTS assay to identify small molecule antagonists of the thyroid stimulating hormone receptor (TSHR) signaling pathway (AID 1259385); further: nearly all actives have a fitted effect of over 20% in size; further: potency means the concentration at half of the fitted maximal effect
How it was run: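 TSHR-HEK293 cells were plated and held 18 h at 37C/5% CO2, then given compound plus Ro20-1724 and stimulated with TSH at 1.5 ng/mL final. After 30 min at room temperature, cAMP was detected with cAMP-d2/anti-cAMP-cryptate (1 h) by fluorescence.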

[5] = qHTS assay to identify small molecule antagonists of the progesterone receptor (PR) signaling pathway - cell viability counter screen (AID 1346798; active means well fitted curve in the direction sought with a large enough effect in the repeat runs; an effect the other way counts as inactive or inconclusive; further: nearly all actives have a fitted effect of over 50% in size; further: potency means the concentration at half of the fitted maximal effect;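 on activity change, negative = cytotoxicity: HEK293T PR-UAS-bla cells stimulated with the agonist R5020; series mostly up to about 92 µM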)
How it was run: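 HEK293T PR-UAS-bla, 2% charcoal-stripped FBS; 4 hr pre-plate; cpd + R5020, 16 h 37C; LiveBLAzer read first; then CellTiter-Glo 30 min RT, luminescence.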

[6] = target: Estrogen receptor (Homo sapiens) (UniProt P03372); assay: qHTS assay to identify small molecule agonists of the estrogen receptor alpha (ER-alpha) signaling pathway in the presence of an antagonist (AID 1259383); further: nearly all actives have a fitted effect of over 15% in size; further: potency means the concentration at half of the fitted maximal effect; on activation: top concentration of the series differs between compounds
How it was run: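 Agonist-mode confirmation in the presence of the ER antagonist ICI-182,780 at 10.0nM final. Breast-derived VM7Luc4E2 reporter cells were exposed to compounds for 22hr, and ERE-driven luciferase was quantified by luminescence.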

[7] = qHTS assay to identify small molecule agonists of the estrogen receptor alpha (ER-alpha) signaling pathway in the presence of an antagonist - cell viability counter screen (AID 1259386; active means well fitted curve in the direction sought with a large enough effect in the repeat runs; an effect the other way counts as inactive or inconclusive;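 further: cells exposed to compounds for 22 h at 37 °C before the viability read; nearly all actives have a fitted effect of over 30% in size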; further: potency means the concentration at half of the fitted maximal effect; on activity change, negative = cytotoxicity: series mostly up to about 92 µM)
How it was run: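 Cytotoxicity was measured in parallel with the ERE-luciferase agonist screen, in the same wells. The cells were VM7Luc4E2, which endogenously express ER-alpha, and treatment was with compounds plus 10.0nM ICI-182,780 for 22hr.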

[8] = target: Progesterone receptor (Homo sapiens) (UniProt P06401); assay: qHTS assay to identify small molecule agonists of the progesterone receptor (PR) signaling pathway (AID 1346784); further: nearly all actives have a fitted effect of over 30% in size
How it was run: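 Beta-lactamase reporter read-out: after 16 hr compound treatment at 37C and a further 2 hr at room temperature with LiveBLAzer B/G FRET substrate, fluorescence was measured in PR-UAS-bla HEK 293T cells grown in 2% charcoal-stripped serum.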

[9] = qHTS assay to identify small molecule agonists of the progesterone receptor (PR) signaling pathway - cell viability counter screen (AID 1346799); further: nearly all actives have a fitted effect of over 45% in size; further: potency means the concentration at half of the fitted maximal effect
How it was run: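 Luminescence from CellTiter-Glo, added after the beta-lactamase FRET read in the same wells, gave cytotoxicity in PR-UAS-bla HEK293T cells treated with compounds for 16 hr at 37C.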

[10] = target: Progesterone receptor (Homo sapiens) (UniProt P06401); assay: qHTS assay to identify small molecule antagonists of the progesterone receptor (PR) signaling pathway (AID 1346795; active means well fitted inhibition curve with a large enough effect in the signal ratio in the repeat runs, not every such curve was filed as active; the % refers to the signal ratio)
How it was run: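 Read-out is fluorescence from the LiveBLAzer B/G FRET substrate, cleaved by a UAS-controlled beta-lactamase in PR-UAS-bla HEK293T cells after 16 hr exposure to compound plus 1 nM promegestone (final), followed by 2 hr at room temperature.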

Chain of Thyrotropin receptor (Homo sapiens) (P16473 whole entry, looked up): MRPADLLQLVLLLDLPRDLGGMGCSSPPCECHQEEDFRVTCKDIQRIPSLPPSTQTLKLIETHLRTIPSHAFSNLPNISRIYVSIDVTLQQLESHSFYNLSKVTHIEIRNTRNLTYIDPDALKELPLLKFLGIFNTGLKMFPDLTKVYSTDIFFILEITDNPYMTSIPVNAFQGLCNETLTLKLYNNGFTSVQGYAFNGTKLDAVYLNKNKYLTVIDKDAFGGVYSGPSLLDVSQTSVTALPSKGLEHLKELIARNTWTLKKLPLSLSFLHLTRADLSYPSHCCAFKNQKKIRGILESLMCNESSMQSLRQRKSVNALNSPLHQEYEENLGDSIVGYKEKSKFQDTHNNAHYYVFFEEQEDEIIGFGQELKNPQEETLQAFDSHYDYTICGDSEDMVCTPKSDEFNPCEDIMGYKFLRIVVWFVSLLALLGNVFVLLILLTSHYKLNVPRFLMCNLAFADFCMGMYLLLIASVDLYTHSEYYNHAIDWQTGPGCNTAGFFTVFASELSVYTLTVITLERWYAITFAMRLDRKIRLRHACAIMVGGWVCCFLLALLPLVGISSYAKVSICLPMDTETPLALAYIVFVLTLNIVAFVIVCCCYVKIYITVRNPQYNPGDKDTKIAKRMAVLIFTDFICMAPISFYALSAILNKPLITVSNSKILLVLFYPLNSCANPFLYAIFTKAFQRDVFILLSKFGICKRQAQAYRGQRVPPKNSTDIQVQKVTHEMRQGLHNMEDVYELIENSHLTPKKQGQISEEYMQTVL
Chain of Estrogen receptor (Homo sapiens) (P03372 whole entry, looked up): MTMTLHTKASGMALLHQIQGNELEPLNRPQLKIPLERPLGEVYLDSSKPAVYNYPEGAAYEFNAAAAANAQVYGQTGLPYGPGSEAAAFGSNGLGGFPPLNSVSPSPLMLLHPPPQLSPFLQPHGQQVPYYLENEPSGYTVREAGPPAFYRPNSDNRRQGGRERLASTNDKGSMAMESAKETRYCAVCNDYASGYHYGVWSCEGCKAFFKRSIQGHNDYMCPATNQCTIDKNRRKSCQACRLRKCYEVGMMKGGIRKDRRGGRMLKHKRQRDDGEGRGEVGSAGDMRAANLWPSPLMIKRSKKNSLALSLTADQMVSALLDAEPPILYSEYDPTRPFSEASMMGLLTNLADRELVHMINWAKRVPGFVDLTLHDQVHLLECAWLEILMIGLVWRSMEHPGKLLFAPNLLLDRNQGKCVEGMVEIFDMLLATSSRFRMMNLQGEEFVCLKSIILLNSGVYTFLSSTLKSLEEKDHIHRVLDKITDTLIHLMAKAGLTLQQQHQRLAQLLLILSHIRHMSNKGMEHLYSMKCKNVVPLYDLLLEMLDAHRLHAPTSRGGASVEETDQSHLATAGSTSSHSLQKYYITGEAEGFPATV
Chain of Androgen receptor (Homo sapiens) (P10275 whole entry, looked up): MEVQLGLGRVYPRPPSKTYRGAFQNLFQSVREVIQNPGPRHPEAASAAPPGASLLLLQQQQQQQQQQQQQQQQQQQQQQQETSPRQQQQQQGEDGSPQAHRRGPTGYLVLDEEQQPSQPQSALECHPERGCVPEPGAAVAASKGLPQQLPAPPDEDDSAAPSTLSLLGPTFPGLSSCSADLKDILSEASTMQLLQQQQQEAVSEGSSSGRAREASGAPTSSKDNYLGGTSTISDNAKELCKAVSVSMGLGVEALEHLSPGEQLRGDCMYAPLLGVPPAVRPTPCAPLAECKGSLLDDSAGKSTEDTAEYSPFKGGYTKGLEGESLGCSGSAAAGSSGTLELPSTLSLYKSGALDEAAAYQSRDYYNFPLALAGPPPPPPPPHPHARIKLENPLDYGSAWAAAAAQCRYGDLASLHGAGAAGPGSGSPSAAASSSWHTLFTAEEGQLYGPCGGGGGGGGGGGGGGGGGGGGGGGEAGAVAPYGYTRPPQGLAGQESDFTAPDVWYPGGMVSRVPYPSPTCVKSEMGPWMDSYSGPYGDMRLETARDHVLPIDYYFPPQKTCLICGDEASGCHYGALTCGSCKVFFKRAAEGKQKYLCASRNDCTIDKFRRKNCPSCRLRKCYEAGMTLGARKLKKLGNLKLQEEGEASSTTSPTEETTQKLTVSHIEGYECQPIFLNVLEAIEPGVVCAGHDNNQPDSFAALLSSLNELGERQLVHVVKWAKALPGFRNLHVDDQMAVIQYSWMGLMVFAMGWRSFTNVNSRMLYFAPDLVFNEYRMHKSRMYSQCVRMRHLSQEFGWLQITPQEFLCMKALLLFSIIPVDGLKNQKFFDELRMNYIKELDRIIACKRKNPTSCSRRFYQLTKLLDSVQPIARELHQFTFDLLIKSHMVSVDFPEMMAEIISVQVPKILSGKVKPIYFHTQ
Chain of Progesterone receptor (Homo sapiens) (P06401 whole entry, looked up): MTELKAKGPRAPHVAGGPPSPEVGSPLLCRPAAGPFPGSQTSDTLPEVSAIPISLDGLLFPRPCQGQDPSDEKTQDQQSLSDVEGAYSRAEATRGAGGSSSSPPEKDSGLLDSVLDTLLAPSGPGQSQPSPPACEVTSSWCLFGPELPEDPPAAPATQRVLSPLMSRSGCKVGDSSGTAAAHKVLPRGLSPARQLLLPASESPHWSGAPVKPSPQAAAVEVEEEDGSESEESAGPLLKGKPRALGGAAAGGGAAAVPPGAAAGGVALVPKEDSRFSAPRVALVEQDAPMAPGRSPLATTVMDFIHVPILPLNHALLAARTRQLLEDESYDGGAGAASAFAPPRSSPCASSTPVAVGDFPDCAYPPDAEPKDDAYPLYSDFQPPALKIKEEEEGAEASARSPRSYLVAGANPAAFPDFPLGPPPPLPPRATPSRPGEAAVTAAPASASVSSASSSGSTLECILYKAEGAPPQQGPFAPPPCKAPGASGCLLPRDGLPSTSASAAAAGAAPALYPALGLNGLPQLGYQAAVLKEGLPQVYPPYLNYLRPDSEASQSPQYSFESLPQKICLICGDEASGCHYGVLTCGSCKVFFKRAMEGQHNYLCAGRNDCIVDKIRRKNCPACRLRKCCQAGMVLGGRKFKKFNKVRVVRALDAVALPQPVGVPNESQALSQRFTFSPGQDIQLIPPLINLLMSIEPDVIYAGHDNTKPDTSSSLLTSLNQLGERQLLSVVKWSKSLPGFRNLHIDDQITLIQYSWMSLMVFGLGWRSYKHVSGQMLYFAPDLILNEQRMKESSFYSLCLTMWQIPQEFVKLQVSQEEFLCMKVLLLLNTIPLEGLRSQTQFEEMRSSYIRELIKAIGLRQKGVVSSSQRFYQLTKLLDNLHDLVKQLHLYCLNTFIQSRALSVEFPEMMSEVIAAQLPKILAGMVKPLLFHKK

In the case of `N#Cc1nc(Cl)c(Cl)c(Cl)c1Cl`, the Potency [1] is reported as “inactive”, the Potency [2] is reported as 30.6 µM (active) and the Potency [3] is reported as “inactive”. The Potency [4] was “inactive” and the Potency [5] was 24.3 µM (active).

With `O=C(O)C[C@H](O)C[C@H](O)/C=C/c1c(C2CC2)nc2ccccc2c1-c1ccc(F)cc1` the activation [1] was -0.267% [at 19 µM], the activation [6] was -0.342% [at 19 µM] and the cAMP activity change [3] was -3.96% [at 18.9 µM, stronger effect = higher value]. It also gave an activity change, negative = inhibition [4] of 1.31% [at 19 µM], an activity change, negative = cytotoxicity [7] of 8.43% [at 19 µM] and an activation [8] of -0.575% [at 19 µM]. For the same molecule, the Potency [9] was 0.651 µM (active).

For `CC/C=C(\C)C=O`, the Potency [2] was “inactive”, the Potency [6] was “inactive” and the Potency [3] was “inactive”. The Potency [4] was “inactive”, the Potency [7] was “inactive” and the outcome [8] was “inactive”. The Potency [10] was “inactive”, the Potency [5] was “inactive” and the Potency [9] was “inactive”.

In the case of `COc1cc(C(C)C)ccc1C`, the activation [1] is reported as 0.232% [at 19 µM], the activity change, negative = cytotoxicity [2] is reported as -0.566% [at 19 µM] and the cAMP activity change [3] is reported as 3.96% [at 18.9 µM, stronger effect = higher value]. It also gave an activity change, negative = inhibition [4] of -0.443% [at 19 µM], an activity change, negative = cytotoxicity [7] of -2.95% [at 19 µM] and an activation [8] of 2.45% [at 19 µM]. The activity change, negative = inhibition [10] was 2.91% [at 18.9 µM], the activity change, negative = cytotoxicity [5] was -15.7% [at 18.9 µM] and the activity change, negative = cytotoxicity [9] was -8.49% [at 19 µM].

In the case of `O=C1OC(=O)c2cc(-c3ccc4c(c3)C(=O)OC4=O)ccc21`, the Potency [2] is reported as “inactive”, the Potency [6] is reported as “inactive” and the Potency [3] is reported as “inactive”. The Potency [4] was “inactive”, the Potency [7] was “inactive” and the outcome [8] was “inactive”. For the same molecule, the Potency [10] was “inactive” and the Potency [5] was “inactive”.

In the case of `C=Cc1ccncc1`, the Potency [1] is reported as “inactive”, the Potency [2] is reported as “inactive” and the Potency [3] is reported as “inactive”. For the same molecule, the Potency [4] was “inactive”, the Potency [7] was “inactive” and the outcome [8] was “inactive”. For the same molecule, the Potency [10] was “inactive” and the Potency [9] was “inactive”.

In the case of `CCN(CC)c1ccc2c(c1)Oc1cc(N(CC)CC)ccc1C21OC(=O)c2ccccc21`, the Potency [1] is reported as “inactive”, the Potency [6] is reported as “inactive” and the Potency [7] is reported as 5.31 µM (active). The outcome [8] was “inactive”, the Potency [10] was “inactive” and the Potency [9] was “inactive”.

In the case of `CC/C(=C(/c1ccc(O)cc1)c1ccc(OCCN(C)C)cc1)c1ccccc1`, the Potency [1] is reported as “inactive”, the Potency [2] is reported as 28.5 µM (active) and the Potency [3] is reported as “inactive”. For the same molecule, the Potency [4] was “inactive” and the Potency [9] was 18 µM (active).

In the case of `CC(C)c1ccc2sc3ccccc3c(=O)c2c1`, the Potency [2] is reported as “inactive”, the Potency [6] is reported as 1.37 µM (active) and the Potency [3] is reported as “inactive”. The Potency [4] was 54.5 µM (active), the outcome [8] was “inactive” and the Potency [9] was “inactive”.

With `C=C(C)CCO` the Potency [2] was “inactive”, the Potency [6] was “inactive” and the Potency [3] was “inactive”. For the same molecule, the Potency [4] was “inactive”, the outcome [8] was “inactive” and the Potency [10] was “inactive”. For the same molecule, the Potency [5] was “inactive” and the Potency [9] was “inactive”.

For `CC(c1cc(C(C)(C)C)cc(C(C)(C)C)c1O)c1cc(C(C)(C)C)cc(C(C)(C)C)c1O`, the Potency [2] was “inactive”, the Potency [6] was “inactive” and the Potency [3] was “inactive”. For the same molecule, the Potency [4] was “inactive”, the Potency [7] was “inactive” and the outcome [8] was “inactive”. For the same molecule, the Potency [10] was “inactive”, the Potency [5] was “inactive” and the Potency [9] was “inactive”.

With `CCCCCCCCSCc1cc(C)c(O)c(CSCCCCCCCC)c1` the Potency [2] was “inactive”, the Potency [6] was “inactive” and the Potency [3] was “inactive”. The Potency [4] was “inactive”, the outcome [8] was “inactive” and the Potency [5] was “inactive”. For the same molecule, the Potency [9] was “inactive”.

With `CCOC(=O)OC(=O)OCC` the Potency [2] was “inactive”, the Potency [6] was “inactive” and the Potency [3] was “inactive”. For the same molecule, the Potency [4] was “inactive”, the Potency [7] was “inactive” and the outcome [8] was “inactive”. For the same molecule, the Potency [10] was “inactive”, the Potency [5] was “inactive” and the Potency [9] was “inactive”.

For `O=C1OC(O)C(C(Cl)Cl)=C1Cl` (configuration not stated), the Potency [2] was “inactive”, the Potency [6] was “inactive” and the Potency [3] was “inactive”. For the same molecule, the Potency [4] was “inactive”, the Potency [7] was “inactive” and the Potency [9] was “inactive”.
